TRPV1 PAM: HTS Assay for Compounds that Act as Potentiators of the Vanilloid Receptor 1; 320,000 compounds, 0.02% hits; Transient receptor potential cation channel subfamily V member 1 (Homo sapiens), Q8NER1; TRPV1-expressing cells, Fluo-8 calcium influx, capsaicin EC20 potentiation; potentiation, % at 8.33 µM; AID 540277, 2011; in the data active = potentiation above about 80%; inconclusive = between about 30% and that limit; note: 0% is about no effect
Target sequence (Q8NER1 whole entry, looked up): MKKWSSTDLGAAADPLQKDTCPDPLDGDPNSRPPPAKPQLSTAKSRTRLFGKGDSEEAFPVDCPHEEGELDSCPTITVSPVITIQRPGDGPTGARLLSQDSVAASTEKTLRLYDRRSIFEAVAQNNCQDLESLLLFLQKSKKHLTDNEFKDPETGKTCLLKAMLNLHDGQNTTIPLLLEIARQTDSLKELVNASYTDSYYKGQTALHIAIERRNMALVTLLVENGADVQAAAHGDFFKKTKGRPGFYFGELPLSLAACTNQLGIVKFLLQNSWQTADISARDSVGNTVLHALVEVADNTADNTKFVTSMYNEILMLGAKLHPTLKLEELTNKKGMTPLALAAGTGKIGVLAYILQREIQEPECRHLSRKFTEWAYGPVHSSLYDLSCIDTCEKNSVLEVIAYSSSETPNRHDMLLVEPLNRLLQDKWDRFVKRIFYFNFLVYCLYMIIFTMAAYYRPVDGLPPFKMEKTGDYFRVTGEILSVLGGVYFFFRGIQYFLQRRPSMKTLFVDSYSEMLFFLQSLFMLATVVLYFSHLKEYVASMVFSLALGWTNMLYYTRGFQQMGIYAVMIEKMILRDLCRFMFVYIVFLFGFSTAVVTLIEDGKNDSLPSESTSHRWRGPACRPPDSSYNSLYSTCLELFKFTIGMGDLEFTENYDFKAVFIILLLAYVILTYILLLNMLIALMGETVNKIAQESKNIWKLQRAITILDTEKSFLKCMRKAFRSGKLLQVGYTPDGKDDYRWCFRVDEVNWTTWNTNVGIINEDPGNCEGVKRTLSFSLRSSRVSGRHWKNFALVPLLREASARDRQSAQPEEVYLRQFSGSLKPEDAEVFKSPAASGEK
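TRPV1-expressing cells were cultured overnight at 35.5C and loaded with Fluo-8 calcium dye for 40 to 90 min at room temperature. After a 10 s baseline, compound was added and calcium influx was read kinetically for 3 min (ex 480/em 520 nm).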
MBNL1-CUG inh: qHTS Assay for Inhibitors of MBNL1-poly(CUG) RNA binding; TR-FRET MBNL1-His/biotin-(CUG)12 binding, 665/545 ratio; Potency, µM (top dose mostly 57.5 µM), for the others: at the highest dose activity change, negative = inhibition, actives largely listed as inhibitors; 280,000 compounds, 0.036% hits; active = well fitted inhibition curve with a large enough effect in the signal ratio, with a control signal flat, not every such curve was filed as active; inconclusive = small, poorly fitted or top-dose-only effect, or effect the other way, or a change in a side signal; inactive = no such curve, though single readings can be large or run the other way; the % refers to the signal ratio; note: potency is the fitted concentration of half-maximal effect; % is set by controls: 0 for no effect and ±100 for the full control effect
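Compounds (final 92 nM to 58 uM) are added to His-tagged MBNL1 and biotin-(CUG)12, then terbium anti-His antibody and streptavidin-XL665 (5 nM final). After 60 min at room temperature, the 665/545 nm ratio is read.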
KCNH2 WT inh: qHTS for Inhibitors of KCHN2 3.1: Wildtype qHTS; U2OS, BacMam KCNH2, thallium flux FluxOr; hits give low values; Voltage-gated inwardly rectifying potassium channel KCNH2 (Homo sapiens), Q12809; 340,000 compounds, 0.37% hits; activity change, % at 1.84 µM;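 active = maximum activity change below -70%; inconclusive = maximum activity change between -70% and -50%; inactive = maximum activity change above -50%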; note: % is set by controls: 0 for no effect and ±100 for the full control effect
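U2OS cells were transduced with wild-type KCNH2 virus (2.03 x 10^8 / mL) for 4 h at room temperature, then cultured overnight at 37 C. Thallium flux was read with FluxOr dye. Rate constants were normalized to DMSO controls.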
KCNH2 3.1 block: qHTS for Inhibitors of KCHN2 3.1: Mutant qHTS; 340,000 compounds, 0.95% hits; Potassium voltage-gated channel subfamily H member 2, brain isoform KCNH2 3.1 (human); U2OS KCNH2 3.1, thallium flux FluxOr; hits give low values; activity change, % (tested at about 1.8 µM);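 active = maximum activity change below -70%; inconclusive = maximum activity change from -70% to -50%; inactive = maximum activity change above -50%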;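 note: thallium influx rate constant from kinetic fluorescence after stimulation buffer; % is set by controls: 0 for no effect and ±100 for the full control effect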
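Virally transduced U2OS (3.1 isoform, 4 h infection in dark at RT) → overnight 37 C → FluxOr + Red40 in HBSS/HEPES, 45 min → stimulation buffer, 2 min kinetic read → rate constant vs DMSO controls.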
TRPV1 ag: HTS Assay for Compounds that Act as Agonists of the Vanilloid Receptor 1 | Transient receptor potential cation channel subfamily V member 1 (Homo sapiens), Q8NER1 | 320,000 compounds, 0.19% hits | activation, % at 8.33 µM | TRPV1-expressing cells, Fluo-8 calcium influx, agonist mode; in the data active = activation above about 80%; inconclusive = between about 30% and that limit; note: 0% is about no effect
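TRPV1-expressing cells were cultured overnight at 35.5C and loaded with Fluo-8 calcium dye for 40 to 90 min at room temperature. After a 10 s baseline, compound was added and calcium influx was read kinetically for 3 min (ex 480/em 520 nm).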
Numbers without * were called inactive; ? = inconclusive; · = no result shown; [ ] = dose if it differs, or a comment. Hits are enriched below; roughly 1.3% of the tested compounds scored in any of these assays.

SMILES | TRPV1 PAM | MBNL1-CUG inh | KCNH2 WT inh | KCNH2 3.1 block | TRPV1 ag
Cc1cc(S(=O)(=O)c2ccc(Cl)cc2)nc(S(=O)(=O)c2ccc(Cl)cc2)c1C#N | · | · | 1.8 | -73.5* | ·
COc1ccc(C2=NS(=O)(=O)N(C)C(C(=O)N3CCC(C)CC3)=C2)cc1 | 11.4 | 10.5% | 0.8 | -112.5* | 13.8
Cc1ccc(C(=O)N2CCN3C(=O)c4ccccc4C23c2ccc(Cl)cc2)cc1 (configuration not stated) | -4.4 | -3.1% | -14.4 | -75.7* | 12.8
O=C(/C=C/c1ccc(F)cc1)NCCCN1CCN(CCCNC(=O)/C=C/c2ccc(F)cc2)CC1 | 7.7 | -10.5% | -42.9 | -91.9* | 4.0
OCCN1CCN(c2ncnc3sc(-c4ccccc4)cc23)CC1 | -5.4 | ? | -1.1 | -5.7 | 9.1
CN(C(=O)c1cccc(NC(=O)Cc2cccc(NC(=O)C3CCN(C(=O)c4ccccc4)CC3)c2)c1)C1CC1 | · | · | 4.3 | 12.9 | ·
NNC(=O)[C@H](Cc1ccccc1)NC(=O)NCCc1ccccc1 | 18.4 | -6.0% | 5.6 | -2.0 | 0.5
COc1ccc(/C=N/NC(=O)c2ccc(Br)cc2)cc1CN1CCOCC1 | -3.9 | 6.1% | 17.2 | -85.0* | 2.8
O=C(NN=Cc1ccccc1)C(Oc1ccccc1)c1ccccc1 (configuration not stated) | · | · | -2.7 | -40.9 | ·
CN(C)CCCN(C(=O)CCc1ccccc1)c1nc2ccc(F)cc2s1 | 4.1 | -4.1% | 25.4 | -7.3 | -1.6
Cc1nc(-c2cccs2)sc1C(=O)O | -1.0 | 36.0% | -95.8* | 9.2 | 0.6
Cc1cc(C)cc(-n2ncc3c2CCCC3NC(=O)c2csnn2)c1 (configuration not stated) | -8.8 | -1.0% | -37.8 | 4.3 | 9.2
COc1ccc(-c2cc(-c3cccs3)nc3sc(C#N)c(N)c23)cc1 | 14.8 | 22.4% | 2.3 | 6.4 | -8.6
CCCCNC(=S)N(Cc1c(C)noc1C)c1ccccc1 | -35.9 | ? | 11.6 | -116.9* | ?
Cc1ccc(CC(=O)NCCCc2ccccc2)cc1 | -18.6 | 2.9% | 4.9 | 11.3 | 80.3*
Cc1ccc(S(=O)(=O)NCCC(=O)N2CCC(Cc3ccccc3)CC2)cc1 | -15.2 | · | -5.4 | -24.9 | 26.4
CCCCn1cnc2c(oc3nc4c(cc32)CCCC4)c1=O | ? | · | 3.3 | 0.0 | -1.6
Cc1cc(OC(C)C(=O)NCCCN2CCOCC2)ccc1Cl (configuration not stated) | 0.2 | -4.6% | -4.4 | 5.3 | 1.4
CC(=O)Nc1ccc(N2C(=O)c3ccc(S(=O)(=O)c4ccc(C(=O)O)cc4)cc3C2=O)cc1 | 19.9 | 0.1% | -167.6* | 21.8 | 0.0
CC1CCN(CCc2nc3cc(NC(=O)COc4ccc(Cl)cc4)ccc3n2C)CC1 | 2.9 | -1.4% | 11.0 | -95.9* | 7.1
O=C(NCc1ccncc1)C1CCCN(S(=O)(=O)c2cc(Cl)ccc2Cl)C1 (configuration not stated) | -18.1 | · | 1.1 | -7.5 | 87.2*
CCN(CC(=O)NCc1ccc(F)cc1)C(=O)c1cccc(S(=O)(=O)N(C)c2ccc(OC)cc2)c1 | · | · | 2.1 | -15.8 | ·
C=CCn1c(SCc2cccnc2)nnc1-c1ccncc1 | 0.3 | -2.3% | 8.0 | -3.3 | -3.1
CCOC(=O)c1ccccc1NC(=O)CSc1nnc(Cc2cccn2C)n1-c1ccc(F)cc1 | -5.2 | 3.5% | -87.5* | -11.0 | 6.7
COc1cccc(/C=N/NC(=O)c2nc(-c3ccccc3)cc(-c3ccccc3)n2)c1 | 0.5 | -4.7% | -10.7 | -78.3* | -4.1
SMILES | TRPV1 PAM | MBNL1-CUG inh | KCNH2 WT inh | KCNH2 3.1 block | TRPV1 ag
CCN1CCN(CCNC(=O)c2ccc3c(c2)N(Cc2ccc(F)cc2)C(=O)/C(=C/c2ccccc2)S3)CC1 | 8.7 | 12.1% | -20.2 | -87.5* | 3.4
O=C1NN(c2ccccc2)C(=O)C2C3C=CC(C4CC34)C12 (configuration not stated) | 25.1 | -14.3% | -147.0* | 14.0 | -2.8
CCCSc1nc2cc(C)c(C)cc2n1CC(C)O (configuration not stated) | -26.9 | -6.9% | 2.3 | -7.3 | 24.9
CCC(C)Sc1cccc(-c2nc3cc(C)ccn3c2NCc2ccccc2)c1 (configuration not stated) | 13.9 | · | 3.0 | -40.9 | 93.4*
CC1Cc2cc(-c3csc(N)n3)ccc2O1 (configuration not stated) | 4.3 | 7.9% | -1.3 | 8.5 | -2.8
COc1cccc(CN2CCC(n3nccc3NC(=O)CCOc3ccccc3)CC2)c1O | · | · | -1.1 | 11.6 | ·
CC1(C)CN(Cc2ccccc2)C(=O)[C@H]1CC(=O)Nc1ccc(Br)cc1 | · | · | -13.8 | -27.4 | ·
Cc1nc(-c2ccc(S(=O)(=O)Nc3ccc(Br)cc3F)cc2)co1 | 15.2 | -3.1% | 5.7 | -14.7 | -4.3
CC1CCCC(NC(=O)COC(=O)c2cc(S(=O)(=O)N3CCOCC3)ccc2F)C1C (configuration not stated) | -0.2 | · | 8.6 | 15.5 | 5.9
Cc1ccc(NC(=O)COC(=O)c2nn(C)c(=O)c3ccccc23)cc1F | · | · | 2.8 | -0.5 | ·
COc1cc(NS(=O)(=O)c2ccc(NC(=S)NC(=O)CC(C)C)cc2)nc(OC)n1 | 26.6 | 0.0% | -118.1* | -30.5 | -1.8
CCOc1ccc(CN2CCC(Cc3ccccc3)CC2)cc1 | 0.5 | -12.5% | -84.9* | -91.9* | 4.7
COc1ccc(NC(=O)c2sc3ncnc(N4CCN(c5ccccn5)CC4)c3c2C)cc1Cl | 9.2 | 9.3% | -118.2* | -114.0* | 0.0
CN1C(=O)C(C)(C)N(C(=O)c2cccc([N+](=O)[O-])c2)c2ccccc21 | 9.1 | ? | -0.2 | -99.5* | ?
c1ccc2c(c1)oc1c(NCCN3CCOCC3)ncnc12 | 1.2 | 0.1% | -0.3 | -23.8 | 5.6
COc1ccc(CCN=C(N)NS(=O)(=O)c2ccc(F)cc2)cc1 | -1.7 | -3.0% | -3.3 | -12.5 | 2.6
CN(C)c1ccc(/C=C(\C#N)C(=O)c2ccccc2)cc1 | 22.2 | ? | -8.3 | -22.4 | 83.7*
N/C(=N\c1nc2c(c(=O)[nH]1)CCC2)Nc1cccc2ccccc12 | -2.0 | 4.0% | 8.6 | -77.8* | -1.1
COc1ccc(CN(C)CC(O)COc2ccc(C(=O)c3ccccc3)cc2)c(OC)c1OC (configuration not stated) | -12.8 | -3.9% | -1.9 | ? | 1.2
